Data published in ChEMBL document CHEMBL4513216, “Probing the Open Global Health Chemical Diversity Library for Multistage-Active Starting Points for Next-Generation Antimalarials” (ACS Infect Dis, 2020).
Out of some 68,000 compounds screened, about 2,700 (4%) showed an effect of 50% or more. This is one part of a sample in which strong results are shown more often than they occur.

What follows are molecules tested on Plasmodium berghei (assay: Screen against P. berghei liver stage (PbLuc), transformed with Luciferase, at 2uM). Conditions: tested at 2 uM.
Format: functional, HepG2
With Cc1nnc2n1CCN(Cc1c(Cl)ccc3cccnc13)C2 the INHIBITION was 5.28%. Cc1noc(C)c1-c1cccc(C2CCCNC2)n1 (stereo not drawn) was tested, and the INHIBITION was 29.48%. With COc1cccc(CC(=O)N2CC[C@@H]3[C@H](CC2)N(C)CCS3(=O)=O)c1 the INHIBITION was 4.38%. CCn1ncc(C(=O)NCCc2nc(-c3ccc(C)cc3)n[nH]2)c1C was tested, and the INHIBITION was -0.21%. With COc1ccc(CC(=O)N(C)c2cccnc2N(C)C)c(Cl)c1 the INHIBITION was 54.29%. Molecule CCn1ncc(CN2CCCC(n3c(=O)oc4ccccc43)C2)c1C (stereo not drawn) has an INHIBITION of -3.96%. Work on CN(C)C(=O)c1cn[nH]c1C1(C)CCCN(Cc2ccccn2)C1 (stereo not drawn) yielded an INHIBITION of 70.33%. In the case of O=c1[nH]cnc2c1CCN(S(=O)(=O)c1ccc(Cl)cc1)C2, the INHIBITION is reported as 5.1%. In the case of Cc1nc(NC(=O)c2nn(-c3ccc(F)cc3C)cc2O)n[nH]1, the INHIBITION is reported as 2.82%. Work on CC(Cn1cccn1)NCc1nc(-c2ccc3c(c2)OCO3)no1 (stereo not drawn) yielded an INHIBITION of -35.26%. In the case of CCOc1ccc(S(=O)(=O)N(CCOC)Cc2ccoc2)cc1F, the INHIBITION is reported as 21.37%. In the case of Cc1cc(CN2C[C@@H]3COC[C@]3(COCC(=O)N(C)C)C2)no1, the INHIBITION is reported as 64.37%. CC(C)(C)c1ncc(CNCC2CCCn3ccnc32)s1 (stereo not drawn) showed an INHIBITION of 52.98%. For Cc1nc(CN(C)c2nccc(N(C)C)n2)cs1, the INHIBITION was -13.89%. CC(C)c1nc(CSc2nnc(C3CC3)n2CC(N)=O)no1 gave an INHIBITION of 53.55%. In the case of O=S1(=O)CCC(n2nc(COc3ccccc3)nc2-c2cnccn2)C1 (stereo not drawn), the INHIBITION is reported as -5.42%. Work on CCN(CC)Cc1cc(C(=O)N2CCCC(O)(CO)C2)c(C)o1 (stereo not drawn) yielded an INHIBITION of 35.42%. CCS(=O)(=O)N1CCc2ccc(NC(=O)Nc3ccccc3C)cc21 showed an INHIBITION of -7.56%. NC(=O)c1cn[nH]c1C1CCCN1C(=O)c1cnccn1 (stereo not drawn) was tested, and the INHIBITION was 39.5%. CN1CCCCC1c1ncc2c(n1)CCN(Cc1ccc(F)cc1)C2 (stereo not drawn) was tested, and the INHIBITION was 19.06%. Molecule COc1ncccc1C1CC(=O)NCc2nc3ccccn3c21 (stereo not drawn) has an INHIBITION of 29.41%. CCCS(=O)(=O)N1CCN(c2ccnc(N3CCCCC3)n2)CC1 showed an INHIBITION of 5.38%. O=C(CN1CC(n2cccn2)C1)NCCc1c[nH]c2ccccc12 showed an INHIBITION of 25.74%. Cc1cccc(CNC2CC3(CCN(CCO)CC3)c3ccccc32)n1 (stereo not drawn) showed an INHIBITION of 34.02%. Cc1nc(C(=O)N2CCC(c3cc(CCO)n(C)n3)C2)co1 (stereo not drawn) gave an INHIBITION of -13.45%. CC(C)=CCN1CCN(S(=O)(=O)c2cn(C)cn2)[C@H]2CS(=O)(=O)C[C@H]21 gave an INHIBITION of 50.98%. With CCC[C@@H]1CN(Cc2cc3c(cc2OC)OCO3)C[C@H]1C(=O)O the INHIBITION was -23.34%. Molecule O=C(Cc1csc(-c2ccoc2)n1)NCCCN1CCCCC1 has an INHIBITION of 6.85%. Molecule COc1ccc(Cc2ncc3c(n2)CN(C(=O)CO)C3)cc1 has an INHIBITION of 6.39%. Work on Nc1cc(CCC2CN(Cc3ccc4c(c3)OCCO4)CCO2)ccn1 (stereo not drawn) yielded an INHIBITION of 23.87%. O=C(c1cccc(F)c1)N1CC[C@H]2[C@H]1CCN2CC1CCOCC1 showed an INHIBITION of 13.04%. Cc1nc(CNC(=O)NCCc2ccc(N(C)C)cc2)cs1 showed an INHIBITION of 12.88%. In the case of CCc1nnc(SC2CCCN(c3cccc(F)c3)C2=O)n1C (stereo not drawn), the INHIBITION is reported as 77.68%. Cn1ccnc1CCNS(=O)(=O)c1ccc(Br)cc1 gave an INHIBITION of -16.21%. CNC(=O)c1cc2c(nc1NC(C)C)CCN(C(=O)NC(C)C)CC2 was tested, and the INHIBITION was 54.06%. Cc1cc(C)cc(N(C)S(=O)(=O)c2cc3c(c(C(=O)O)c2)OCCO3)c1 was tested, and the INHIBITION was 34.46%. Cc1cc(CN(C)C(=O)NC2CCN(Cc3ccccn3)CC2)no1 gave an INHIBITION of -7.82%. Cc1cc(CN2CC[C@H]3C[C@H](c4nc(C5CC5)cs4)O[C@@H]3C2)no1 showed an INHIBITION of 35.84%. With Cc1cccc2c1cnn2CCCNC(=O)c1cnn(C)c1 the INHIBITION was 2.66%. CC(C)N(CCNC(=O)c1ccc(S(=O)(=O)NC2CC2)cc1)C(C)C was tested, and the INHIBITION was 58.12%. Cn1cc(CN2CCO[C@H]3CN(Cc4ccco4)C[C@H]32)cn1 showed an INHIBITION of 10.53%. For CC(O)CNC(=O)CCc1nc2ncccc2[nH]1 (stereo not drawn), the INHIBITION was 17.33%. Molecule CCN(CC)CCCNC(=O)c1nn(CC)cc1Cl has an INHIBITION of 24.34%. Cn1ccnc1C(=O)N1CCOC(Cc2ccccc2Cl)C1 (stereo not drawn) showed an INHIBITION of 61.99%. With Cc1cc2n(n1)CCN(c1nc(N)nc3c1CCNCC3)C2 the INHIBITION was 17.6%. In the case of COc1ccc2c(c1)CC(NCCCn1cc(C)cn1)CC2 (stereo not drawn), the INHIBITION is reported as -0.75%. O=C(NC1CCCC1)O[C@H]1COCCN(c2nc3ccccc3o2)C1 showed an INHIBITION of 52.91%. With Cn1cc(CN2CCO[C@@H]3CN(Cc4ccoc4)C[C@@H]3C2)cn1 the INHIBITION was -0.35%. With Cc1ccnn1CCC(=O)N1CCC(c2cnccn2)CC1 the INHIBITION was 55.74%. Work on Cc1nnc2n1CCN(CC(=O)N1CCc3ccccc3C1)C2 yielded an INHIBITION of 36.64%. CN(CC(O)C1CC1)C(=O)Nc1ccc(F)c(-n2cccc2)c1 (stereo not drawn) was tested, and the INHIBITION was 42.76%. Molecule CCCc1nc(C[S+]([O-])Cc2cn3cccc(C)c3n2)no1 (stereo not drawn) has an INHIBITION of 16.37%. Molecule CC(C)CC(NC(=O)c1cccs1)c1nc2cccnc2n1C (stereo not drawn) has an INHIBITION of -19.86%. In the case of Fc1cccc(NCc2ncc[nH]2)c1, the INHIBITION is reported as 51.08%. For NC1CCN(C2CCN(c3ccc(-c4ccco4)cc3)CC2)CC1, the INHIBITION was 55.36%. CCN1CCC(Cn2ccc3ccc(C(=O)OC)cc3c2=O)C1 (stereo not drawn) was tested, and the INHIBITION was 39.26%. CCNC(=O)C(C)NC(=O)Nc1ccccc1SCC (stereo not drawn) gave an INHIBITION of 60.13%. Cn1cc(-c2nnn3c2COC(CNCc2ccncc2)C3)cn1 (stereo not drawn) was tested, and the INHIBITION was -42.69%. With CCOc1cccc(CCNC(=O)Cc2cccc(O)c2)n1 the INHIBITION was 26.74%. Molecule COc1ccc(C(=O)N2CCC(Nc3cccnn3)CC2)c(OC)c1 has an INHIBITION of -51.92%. For Cn1ccc(C(=O)NC2CCC23CCN(C(=O)c2ccncc2)CC3)c1 (stereo not drawn), the INHIBITION was -33.11%. With Cc1nccn1-c1ncccc1NC(=O)CCOCC(C)C the INHIBITION was 53.54%. CCCc1cc(C(=O)N2CCC3(CC2)CN(CCN(C)C)C(=O)O3)no1 gave an INHIBITION of 28.73%. CCCC(=O)N1CCCCC1c1nc(N(C)C)ncc1-c1cc(C)no1 (stereo not drawn) was tested, and the INHIBITION was -54.53%. CN(C)c1cc(C(=O)N2CCCC2)ccn1 was tested, and the INHIBITION was -18.23%. Molecule O=C(O)c1ccn(COc2c(Cl)cccc2Cl)n1 has an INHIBITION of 10.62%. Work on COc1ccc2c(c1)nc1n2[C@@H](CNCc2nccs2)COC1 yielded an INHIBITION of 24.42%. For CSc1nccc(N2CCN(C)C3(CCC(=O)N(CC4CC4)CC3)C2)n1 (stereo not drawn), the INHIBITION was 55.4%. O=C(CN1CCCC1Cn1cccn1)NC1CCOCC1 (stereo not drawn) was tested, and the INHIBITION was 4.41%. In the case of Cc1nc2ccccn2c1CN(Cc1cccnc1)CC1CCCO1 (stereo not drawn), the INHIBITION is reported as 41.76%. For CCc1noc(CNCCn2cc(C)cn2)n1, the INHIBITION was -24.75%. In the case of O=C(Nc1nc2c(s1)CN(S(=O)(=O)C1CC1)CC2)Nc1ccccc1F, the INHIBITION is reported as 47.9%. Work on CN(Cc1ccc(Cl)s1)C(=O)NCCC(=O)N1CCCCCC1 yielded an INHIBITION of -12.84%. Work on COCc1cc(N(C)CCC(O)c2ccccc2)n2nccc2n1 (stereo not drawn) yielded an INHIBITION of 45.87%. CCc1nc(CN(C(C)=O)C2CCN(CCc3cnn(C)c3)C2)no1 (stereo not drawn) was tested, and the INHIBITION was -10.66%. For O=C(CS(=O)(=O)c1ccc(Cl)cc1)NC1CCCc2ccccc21 (stereo not drawn), the INHIBITION was 44.37%. CCn1ncc(NC(=O)c2cc(C3CC3)nc3c2c(C)nn3C)c1C gave an INHIBITION of 52.52%. Molecule O=C(c1ccc2[nH]nnc2c1)N1CCC(Nc2cccnn2)CC1 has an INHIBITION of -23.42%. Molecule CCC(CNS(C)(=O)=O)Oc1ccccc1F (stereo not drawn) has an INHIBITION of 14.69%. Molecule O=C(c1ccccc1)N1CCCC2(CCN2Cc2cccc(F)c2)C1 (stereo not drawn) has an INHIBITION of 29.03%. CC(C)(C)c1nc(CN2CCc3onc(-c4cccc(F)c4)c3C2)no1 showed an INHIBITION of -7.68%. Work on COC(=O)c1sc2cccc(F)c2c1CNC(=O)C1CCOC1 (stereo not drawn) yielded an INHIBITION of 33.02%. Molecule COCCOC(=O)N1CCC(c2nccn2CC2CC2)CC1 has an INHIBITION of -1.87%. COc1c(CNC2CCC(O)CC2)c(C(C)C)nn1C (stereo not drawn) gave an INHIBITION of 11.2%. With CCc1nccn1C1CCCN(C(=O)c2ccc3nncn3c2)C1 (stereo not drawn) the INHIBITION was -32.49%. CCOC(=O)CCNC(=O)c1cc(Cl)cc2cccnc12 showed an INHIBITION of -14.21%. Cc1noc2nc(C3CCCN(Cc4cccnc4)C3)cc(C(F)F)c12 (stereo not drawn) gave an INHIBITION of 39.06%. OC(COCc1ccco1)CN1CCc2c(ncn2C2CC2)C1 (stereo not drawn) was tested, and the INHIBITION was 35.23%. Work on Cc1nc(CN2C[C@@H]3COC[C@]3(COCC(=O)N(C)C)C2)cs1 yielded an INHIBITION of 23.09%. Cn1ccc(C(=O)NCCOc2ccc3c(c2)OCO3)cc1=O gave an INHIBITION of 25.78%. Molecule CCn1c(Cn2cncn2)nnc1C1CCN(C2CCNCC2)CC1 has an INHIBITION of 19.49%. Molecule O=C(NCCNc1ncccn1)NCc1cccc(OC(F)F)c1 has an INHIBITION of -35.22%. Molecule CC(C)CC(O)C1CCN(C(=O)c2ccc(C(F)(F)F)nc2O)CC1 (stereo not drawn) has an INHIBITION of 72.05%. With Cc1cn(CC(=O)NC2CCN(C(=O)C3CC3)CC2)c2ccccc12 the INHIBITION was 41.44%. Work on CCc1nc(-c2noc3ccc(C(=O)NCCN(C)C)cc23)co1 yielded an INHIBITION of -18.52%. COc1ccc2c(C)c(C(=O)N3CCC(NC(C)=O)C3)oc2c1 (stereo not drawn) showed an INHIBITION of -41.96%. For CCc1nnc2n1CCN(C(=O)c1ccc3[nH]cnc3c1)C2, the INHIBITION was -17.45%. Work on Cc1nccn1-c1ccc(NC(=O)C2CCCN2CC2CC2)cc1 (stereo not drawn) yielded an INHIBITION of 69.67%. Work on Cc1[nH]c2cc(C3CCN(C(=O)c4ccccn4)CC3)nn2c(=O)c1C yielded an INHIBITION of 9.9%. CN1CCN(C2CCN(Cc3nc(-c4ccoc4)no3)CC2)C1=O gave an INHIBITION of -17.31%. For CCN(CC)C(=O)[C@@H]1C[C@H](N)CN1c1nnc(-c2ccccc2)s1, the INHIBITION was -51.55%. Work on CC(C)CCN(C(=O)c1cc2c([nH]c1=O)CCCC2=O)C1CC1 yielded an INHIBITION of 0.12%. Work on NC(=O)NC(=O)C(c1ccccc1)N1CCN(Cc2ccc(Cl)s2)CC1 (stereo not drawn) yielded an INHIBITION of -72.31%.
